Bioassay records (PubChem BioAssay)
Shown is part of a subset that was picked to be rich in hits.
IDE exosite inh – exo-site inhibitors of human insulin-degrading enzyme. z-score at 20 µM. purified IDE, FL-6b probe fluorescence polarization; hits give low values. hit rate 6.3% among 17,000;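 active = z-score of -3 or lower, meaning strong loss of probe binding signal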;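 also: His-tagged human IDE residues 42-1019 made in E. coli with 30 nM FL-6b probe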
* hit, by the source's call; ! = not confirmed by another sample.

How did CC(C)CC#Cc1ccc([C@@H]2[C@H](CO)N3C(=O)CN(C(=O)NC(C)C)C[C@@H]23)cc1 do in these assays?
IDE exosite inh: 3.8

Results for O=C(Nc1ccc(F)cc1)N1CC(=O)N2[C@H](CO)[C@@H](c3ccc(-c4ccc(F)cc4)cc3)[C@@H]2C1 ?
IDE exosite inh: 0.75

What do the screens show for `Cc1ccccc1-c1ccc([C@@H]2[C@@H](CO)N3CCCCN(C(=O)Nc4ccc(F)cc4)C[C@@H]23)cc1`?
IDE exosite inh: 0.29

Results for C[C@H](CO)N1C[C@H](C)[C@H](CN(C)Cc2ccc(Oc3ccccc3)cc2)Oc2ccc(N(C)C)cc2C1=O ?
IDE exosite inh: -4.2*

Results for COc1ccc2c3c(n(C)c2c1)[C@@H](CO)N(Cc1cc(F)ccc1F)CC31CN(C(=O)C2CC2)C1 ?
IDE exosite inh: 0.68

How did CCCN(C)C[C@H]1Oc2cc(/C=C/c3ccccc3)ccc2S(=O)(=O)N([C@@H](C)CO)C[C@H]1C do in these assays?
IDE exosite inh: 0.45

How did OC[C@@H]1[C@@H](c2ccc(-c3ccccc3F)cc2)[C@H]2CN(Cc3cncnc3)CCCCN12 do in these assays?
IDE exosite inh: 0.86

How did COc1cccc(C#Cc2ccc([C@@H]3[C@H](CO)N4C(=O)CN(C(=O)C5CC5)C[C@@H]34)cc2)c1 do in these assays?
IDE exosite inh: -6.3*

How did N#C[C@@H]1[C@@H](c2ccc(C#CC3CCCCC3)cc2)[C@H](CO)N1C(=O)Nc1ccc(F)cc1 do in these assays?
IDE exosite inh: 2.7

How did O=C(C1CCC1)N1CC(=O)N2[C@H](C1)[C@@H](c1ccc(C#Cc3cccc(F)c3)cc1)[C@@H]2CO do in these assays?
IDE exosite inh: -1.3

Results for COc1ccccc1-c1ccc(C2[C@@H]3CN(Cc4nccs4)C[C@H]2N3)cc1 (stereo not given in full) ?
IDE exosite inh: -0.059

How did COc1ccc2c3c(n(C)c2c1)[C@H](CO)N(C)CC31CN(C(=O)Nc2c(C)noc2C)C1 do in these assays?
IDE exosite inh: 0.53

Results for OC[C@@H]1[C@H](c2ccc(-c3ccccc3F)cc2)[C@H]2CN(Cc3ccncc3)CCCCN12 ?
IDE exosite inh: 0.71

How did O=C(C[C@@H]1CC[C@H]2NC[C@H](O)COC[C@@H]2O1)Nc1ccc(-c2ccccc2)cc1 do in these assays?
IDE exosite inh: -2.1

How did Cc1ccccc1-c1ccc([C@H]2[C@H](CO)N3C(=O)CN(C(=O)Nc4cccc(F)c4)C[C@@H]23)cc1 do in these assays?
IDE exosite inh: -3*

How did CC(=O)N1[C@H](CN(C(=O)c2ccccc2)C(C)C)[C@@H](c2ccccc2)[C@@H]1CO do in these assays?
IDE exosite inh: 1.2

How did COCC(=O)N1CCCCN2[C@@H](CO)[C@H](c3ccc(-c4ccc(C)cc4)cc3)[C@@H]2C1 do in these assays?
IDE exosite inh: 2.4

What do the screens show for `N#C[C@H]1[C@@H](c2ccc(-c3ccccc3F)cc2)[C@@H](CO)N1C(=O)C1CCC1`?
IDE exosite inh: -0.81

Results for O=C(NCC[C@@H]1CC[C@@H](NC(=O)c2ccncc2)[C@H](CO)O1)Nc1ccc(Cl)cc1 ?
IDE exosite inh: 1.2

What do the screens show for `COc1cccc(C#Cc2ccc([C@H]3[C@@H](CO)N4C(=O)CN(C(=O)Cc5cccnc5)C[C@@H]34)cc2)c1`?
IDE exosite inh: -1.6

How did O=C(c1ccncc1)N1CC(=O)N2[C@@H](CO)[C@@H](c3ccc(-c4ccccc4)cc3)[C@@H]2C1 do in these assays?
IDE exosite inh: 3.3

What do the screens show for `CC(C)CC#Cc1ccc([C@@H]2[C@@H](CO)N3CCCCN(C(=O)Nc4ccccc4)C[C@H]23)cc1`?
IDE exosite inh: 0.11

What do the screens show for `O=C(C1CCC1)N1CC(=O)N2[C@H](CO)[C@@H](c3ccc(C#Cc4cccc(F)c4)cc3)[C@H]2C1`?
IDE exosite inh: -6.9*

Results for CCCC#Cc1ccc([C@H]2[C@@H](C#N)N(C(=O)C3CCCC3)[C@H]2CO)cc1 ?
IDE exosite inh: 3.3

Results for COCC(=O)NC[C@@H]1N[C@@H](CO)[C@H]1c1ccc(-c2ccccc2F)cc1 ?
IDE exosite inh: -3.8*

How did CS(=O)(=O)N1[C@H](C#N)[C@@H](c2ccc(-c3ccccc3F)cc2)[C@@H]1CO do in these assays?
IDE exosite inh: -3*

Results for C/C=C/c1ccc([C@@H]2[C@@H](CN(C(=O)COC)C(C)C)N(C(C)=O)[C@H]2CO)cc1 ?
IDE exosite inh: 1.2

How did OC[C@H]1[C@@H](c2ccc(-c3ccccc3)cc2)[C@H]2CN(Cc3cncnc3)CCCCN21 do in these assays?
IDE exosite inh: -1.3

How did O=C(Nc1ccccc1F)N1CCCCN2[C@H](CO)[C@H](c3ccc(C4=CCCC4)cc3)[C@@H]2C1 do in these assays?
IDE exosite inh: 1.1

How did O=C(c1cnccn1)N1CC(=O)N2[C@H](CO)[C@H](c3ccc(C#CC4CCCCC4)cc3)[C@@H]2C1 do in these assays?
IDE exosite inh: 0.18

How did COc1ccccc1-c1ccc([C@@H]2[C@H](CO)N3CCCCN(Cc4ccncc4)C[C@@H]23)cc1 do in these assays?
IDE exosite inh: -8.9*

Results for O=C(Nc1cc(F)ccc1F)N1CC(=O)N2[C@H](C1)[C@@H](c1ccc(-c3cccnc3)cc1)[C@@H]2CO ?
IDE exosite inh: -8.2*

How did C/C=C/c1ccc([C@H]2[C@@H](CO)N(C(=O)c3ccccc3)C23CN(C(C)=O)C3)cc1 do in these assays?
IDE exosite inh: -1.6

What do the screens show for `Cc1cccc(-c2ccc([C@@H]3[C@H](CO)N4CCCCN(S(=O)(=O)c5cn(C)cn5)C[C@@H]34)cc2)c1`?
IDE exosite inh: -20*

What do the screens show for `Cc1ccccc1-c1ccc(C2[C@H]3CNC[C@@H]2N3S(=O)(=O)c2ccccc2)cc1` (stereo not given in full)?
IDE exosite inh: -1.5

How did O=C(c1ccncc1)N1CC(=O)N2[C@@H](CO)[C@@H](c3ccc(-c4ccccc4F)cc3)[C@@H]2C1 do in these assays?
IDE exosite inh: -1.6

How did COCC(=O)N1CCC2(CC1)CN[C@H](CO)c1c2c2ccc(OC)cc2n1C do in these assays?
IDE exosite inh: 0.38

Results for COc1ccc(S(=O)(=O)N2CCCCN3[C@H](CO)[C@@H](c4ccc(C#CC5CC5)cc4)[C@@H]3C2)cc1 ?
IDE exosite inh: 2.7

Results for CNC[C@H]1OCCCC[C@@H](C)Oc2ccc(NS(=O)(=O)c3ccc(F)cc3)cc2C(=O)N([C@H](C)CO)C[C@@H]1C ?
IDE exosite inh: 0.19

Results for CC[C@H]1C/C=C\C[C@H](CC)NC(=O)[C@@H](C)CC(=O)N1 ?
IDE exosite inh: 1.1

Results for COc1ccc(-c2ccc([C@H]3[C@H](CO)N4CCCCN(C(=O)c5ccc(F)cc5)C[C@@H]34)cc2)cc1 ?
IDE exosite inh: 0.084

What do the screens show for `O=C(Cc1ccccc1)N1CC(=O)N2[C@H](C1)[C@@H](c1ccc(Br)cc1)[C@@H]2CO`?
IDE exosite inh: -5.1*

Results for COc1ccc(NC(=O)N(C)C[C@H]2OCCCC[C@H](C)Oc3ccc(NC(=O)c4ccncc4)cc3C(=O)N([C@@H](C)CO)C[C@@H]2C)cc1 ?
IDE exosite inh: 0.88

What do the screens show for `COc1ccccc1NC(=O)N1CCCCN2[C@H](C1)[C@@H](c1ccc(C#Cc3ccccc3)cc1)[C@@H]2CO`?
IDE exosite inh: 2.6

How did O=C(C1CCOCC1)N1CC(=O)N2[C@@H](CO)[C@H](c3ccc(/C=C/c4ccccc4)cc3)[C@@H]2C1 do in these assays?
IDE exosite inh: -4.5*

What do the screens show for `N#C[C@H]1[C@H](c2ccc(-c3ccccc3)cc2)[C@H](CO)N1C(=O)Cc1ccncc1`?
IDE exosite inh: 1.9
